The text below walks through data of PubChem BioAssay AID1438 (Sanford-Burnham Center for Chemical Genomics, 2008).

Hit rate of the full screen: of about 2,200 compounds, about 45 (2%) were called active. How the calls were made is not given here. A selection follows. Potency and affinity values are given separately.

The target of this assay is Runt-related transcription factor 1 (Homo sapiens) + Core-binding factor subunit beta (Homo sapiens) (UniProt Q01196+Q13951). Nature of the assay: inhibitors of RUNX1 Runt–CBFb-SMMHC binding, biochemical, TR-FRET (AID 1438). Conditions: TR-FRET Runt domain–CBFb-SMMHC binding, at 20 µM, hits give high values.
Runt-related transcription factor 1 (Homo sapiens) + Core-binding factor subunit beta (Homo sapiens), sequence (Q01196 whole entry, looked up, the tested form may be a part): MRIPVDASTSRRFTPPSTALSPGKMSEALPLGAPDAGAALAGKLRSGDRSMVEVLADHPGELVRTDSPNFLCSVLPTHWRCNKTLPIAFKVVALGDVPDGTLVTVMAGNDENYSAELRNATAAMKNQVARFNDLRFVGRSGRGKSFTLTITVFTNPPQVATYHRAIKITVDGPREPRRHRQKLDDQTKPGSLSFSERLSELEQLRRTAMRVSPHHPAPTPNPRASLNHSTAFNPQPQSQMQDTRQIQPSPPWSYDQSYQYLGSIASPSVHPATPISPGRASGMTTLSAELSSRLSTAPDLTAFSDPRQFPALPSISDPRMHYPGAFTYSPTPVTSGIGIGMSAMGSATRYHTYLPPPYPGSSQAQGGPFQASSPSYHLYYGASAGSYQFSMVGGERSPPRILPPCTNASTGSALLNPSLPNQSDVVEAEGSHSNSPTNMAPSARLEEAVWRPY
Runt-related transcription factor 1 (Homo sapiens) + Core-binding factor subunit beta (Homo sapiens), sequence (Q13951 whole entry, looked up, the tested form may be a part): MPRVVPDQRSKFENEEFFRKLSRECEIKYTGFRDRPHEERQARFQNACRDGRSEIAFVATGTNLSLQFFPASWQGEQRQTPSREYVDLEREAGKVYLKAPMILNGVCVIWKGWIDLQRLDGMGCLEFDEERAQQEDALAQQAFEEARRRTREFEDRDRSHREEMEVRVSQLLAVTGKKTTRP
The inhibition is the drop in the measured response relative to a control, in per cent. Regarding `N#Cc1c2c(c(Nc3ccccc3)n3c1nc1ccccc13)CCC2`, the inhibition was 33.8% (inactive).

For `CCOc1ccc2nc(NCCNC(=S)NCCCN(C)C)c(C#N)cc2c1`, the inhibition is -5.8% (inactive). In the case of `CC(C)N1CCc2c(sc(NC(=S)NC(=O)c3ccccc3)c2C#N)C1`, the inhibition is 21.2% (inactive). On to `Cc1cccn2c(=O)c(/C=C(\C#N)C(N)=O)c(Oc3ccccc3)nc12`, for which the inhibition is -15.3% (inactive).

With `Cc1ccc(C2C3=C(CC(C)(C)CC3=O)N(CCN3CCOCC3)C3=C2C(=O)CC(C)(C)C3)cc1`, the inhibition was 42.9% (inactive). As for `CC(C)Cn1c(N)c(C(=O)NCc2cccs2)c2nc3ccccc3nc21`, the inhibition was 17% (inactive). Turning to `NNc1nc2sc3c(c2c(=O)n1C1CCCCC1)CCN(Cc1ccccc1)C3`, the inhibition was -9.4% (inactive). `C=C(C)CNC(=S)Nc1sc2c(c1C(=O)OCC)CC(C)(C)OC2`: the inhibition was -9.8% (inactive).

`COc1ccc(Br)cc1C1NC(=O)c2c(sc3c2CCN(C)C3)N1` (stereo unspecified): the inhibition was 15% (inactive).

`CCOC(=O)c1cc2ccc(OC)cc2oc1=O`: the inhibition is -9.7% (inactive). The figure for `COc1ccc(CNC(=O)c2cc3c(=O)n4ccccc4nc3n(Cc3cccnc3)c2=N)cc1` is 29.1% (inactive). On to `CCOC(=O)c1cc2c(=O)n3ccccc3nc2n(CCCOC)c1=NC(=O)c1cccnc1`, for which the inhibition is 47.6% (inactive).

On to `CCOC(=O)c1cc2c(=O)n3cccc(C)c3nc2n(CC(C)C)c1=NC(=O)c1ccco1`, for which the inhibition is -5.3% (inactive).

For `CCN1C=C(C(=O)OC)C(c2cccc(OC)c2OC)C(C(=O)OC)=C1`, the inhibition is -23.2% (inactive). Regarding `Cc1cccn2c(=O)c3cc(C(N)=S)c(=N)n(CCCN4CCOCC4)c3nc12`, the inhibition is -11.3% (inactive). `Nc1c(C(=O)NCc2ccco2)c2nc3ccccc3nc2n1CCc1ccccc1`: the inhibition is 42.7% (inactive). As for `c1ccn2c(c1)nc1c2nc2ccccn21`, the inhibition was 8.5% (inactive). For `c1ccc(-c2onc3cc4c(cc23)OCCO4)cc1`, the inhibition is 17.4% (inactive).

Turning to `c1ccc(-c2nc(N3CCCCC3)nc3ccccc23)cc1`, the inhibition is 25.8% (inactive).

Consider `CCOC(=O)C1=C(O)/C(=C/c2cn(CC(=O)N3CCCC3)c3ccccc23)SC1=Nc1ccccc1`, for which the inhibition was 4% (inactive).

In the case of `Cc1ccccc1-n1c(=O)c(C#N)cc2c(=O)n3ccccc3nc21`, the inhibition is 23.6% (inactive). For the molecule `O=C1C=CC(=O)N1c1cccc(-c2ccccc2)c1`, the inhibition was -6.3% (inactive).

For the molecule `COc1ccc(OC)c(N=c2ssnc2Cl)c1`, the inhibition is -11.1% (inactive).

On to `N#Cc1cc2cc3c(cc2nc1NCCNC(=S)NCCCN1CCOCC1)OCO3`, for which the inhibition is -18.1% (inactive). Turning to `CC(C)Cn1c(N)c(C(=O)NCCN2CCOCC2)c2nc3ccccc3nc21`, the inhibition is 46.7% (inactive). With `O=C(Nc1nccs1)c1ccccc1N=Cc1ccccc1`, the inhibition is 49.3% (inactive).
